We go through 11 compounds from PubChem BioAssay.

“And” between values parts separate entries of the source, which are not always exact repeats. Equal values may be shown once. Inconclusive results are not listed. The source made the active and inactive calls.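 How the source made its calls, unless noted: active means compounds killing one labelled cell type while sparing the other, by normalised counts and ratio limits, not self-fluorescent; inactive means the rest.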

Assay [1] in a line: stimulators of insulin release from INS-1E, primary screen, cell-based, 5 mM glucose, NPC library (AID 1117329;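 active means compound raises insulin release from rat beta cells at 5 mM glucose, no numeric limit stated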). As to conditions: rat INS-1E insulin secretion, at 10 µM, stronger effect = higher value.
Assay [2] in a line: growth inhibition of GSK3B-pretreated HCT116 cells – cell-based, CellTiter-Glo, 0.2 to 20 µM (AID 1117336;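 active means compounds lowering colon cancer cell viability after pretreatment blocking the GSK3B kinase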). As to conditions: HCT116 viability after GSK3B inhibitor, at 20 µM, stronger effect = higher value. A general note: In ATP-based viability assays light output follows the ATP content of the culture.
Assay [3] is described as follows: inhibition of endothelial tube formation, primary screen, imaging, VEGF stimulated, CD31 staining, tube area, NPC library (AID 1117340;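 active means compound that reduces growth-factor-driven endothelial tube area in a mixed cell culture, no cutoff stated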). As to conditions: VEGF-stimulated ADSC/ECFC co-culture, at 10 µM, stronger effect = higher value.
A short description of assay [4]: glucagon-like peptide 1 release enhancers, primary assay, NCI-H716 cell line, NPC library (AID 1117341;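 active means compound raises GLP1 secretion from the human gut endocrine cells, with no numeric limit stated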). As to conditions: NCI-H716 cells, at 10 µM, stronger effect = higher value.
Assay [5] is described as follows: HCT116 colon cancer cell growth inhibition, primary screen, CellTiter-Glo luminescence, NPC library (AID 1117342;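 active means compounds that lower survival of HCT116 colon cancer cells in the luminescence readout, no numeric limit stated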). As to conditions: at 20 µM (top of the series).
The nature of assay [6]: CellTiter-Glo luminescent readout of SW480 viability loss, NPC library primary (AID 1117343;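 active means compounds that lower viability of the colon cancer cells in the luminescence readout, with no numeric limit stated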). As to conditions: CellTiter-Glo luminescence; at 20 µM (top of the series).
The nature of assay [7]: decreased DLD-1 cellular survival, CellTiter-Glo luminescent readout, NPC compound collection, primary HTS (AID 1117346;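 active means compounds that lower survival of DLD-1 colon cancer cells in the luminescence readout, no cutoff given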). As to conditions: DLD-1 viability, CellTiter-Glo luminescence; at 20 µM (top of the series).
Assay [8] addresses 6-phosphogluconate dehydrogenase, decarboxylating (Homo sapiens) (UniProt P52209). Description: 6PGD enzyme inhibitors, primary screen, biochemical, human, recombinant enzyme, NADPH absorbance (AID 1159550;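 active means at least 20% inhibition of 6-phosphogluconate dehydrogenase activity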). As to conditions: recombinant 6PGD, NADPH absorbance 341 nm; at 10 µM; stronger effect = higher value.
Assay [9] is described as follows: differential killing of epithelial or mesenchymal cells, primary screen, imaging, PC-3E GFP, TEM4-18 mCherry, co-culture (AID 1345086).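 On all read-outs here: cells exposed to compound for 72 h before imaging.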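 On red/green cell ratio (normalised): normalised mesenchymal count divided by normalised epithelial count so high means epithelial killing.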 As to conditions: imaging cell counts, at 1 µM; for red/green cell ratio (normalised): actives lie on both sides, counts scaled to control wells, 1 = unselective.
A short description of assay [10]: growth inhibition of DIPG glioma cells, dose response, cell-based, SU-DIPG-XIII, MIPE4.0, CellTiter-Glo, qHTS (AID 1347061; cut-off not given, nearly all actives have AC50 up to about 37 µM;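 further: cells exposed to compound for 48 hours before readout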). As to conditions: SU-DIPG-XIII viability, CellTiter-Glo ATP luminescence.
The nature of assay [11]: growth inhibition of DIPG glioma cells, dose response, cell-based, JHH-DIPG-1, MIPE4.0, CellTiter-Glo, qHTS (AID 1347062; cut-off not given, nearly all actives have AC50 up to about 27 µM;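 on AC50: cells exposed to compound for two days before readout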). As to conditions: JHH-DIPG-1 viability, CellTiter-Glo ATP luminescence.
The nature of assay [12]: growth inhibition of DIPG glioma cells, dose response, cell-based, SU-DIPG-IV, MIPE4.0, CellTiter-Glo, qHTS (AID 1347063; cut-off not given, nearly all actives have AC50 up to about 30 µM;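 further: compound exposure lasted 48 hours before the viability readout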). As to conditions: SU-DIPG-IV viability, CellTiter-Glo ATP luminescence.
Assay [13] is described as follows: growth inhibition of DIPG glioma cells, dose response, cell-based, SU-DIPG-XIII, MIPE5.0, CellTiter-Glo, qHTS (AID 1347064; cut-off not given, nearly all actives have AC50 up to about 23 µM). As to conditions: SU-DIPG-XIII viability, CellTiter-Glo ATP luminescence.
A short description of assay [14]: growth inhibition of DIPG glioma cells, dose response, cell-based, SU-DIPG-XVII, MIPE5.0, CellTiter-Glo, qHTS (AID 1347060; cut-off not given, nearly all actives have AC50 up to about 26 µM;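 further: cells exposed to compound for 48 hours before viability readout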). As to conditions: SU-DIPG-XVII viability, CellTiter-Glo ATP luminescence.
Where [15] appears, read: measured here: epithelial PC-3E GFP cell survival.
Where [16] appears, read: measured here: mesenchymal TEM4-18 mCherry cell survival.

Chain of 6-phosphogluconate dehydrogenase, decarboxylating (Homo sapiens) (P52209 whole entry, looked up): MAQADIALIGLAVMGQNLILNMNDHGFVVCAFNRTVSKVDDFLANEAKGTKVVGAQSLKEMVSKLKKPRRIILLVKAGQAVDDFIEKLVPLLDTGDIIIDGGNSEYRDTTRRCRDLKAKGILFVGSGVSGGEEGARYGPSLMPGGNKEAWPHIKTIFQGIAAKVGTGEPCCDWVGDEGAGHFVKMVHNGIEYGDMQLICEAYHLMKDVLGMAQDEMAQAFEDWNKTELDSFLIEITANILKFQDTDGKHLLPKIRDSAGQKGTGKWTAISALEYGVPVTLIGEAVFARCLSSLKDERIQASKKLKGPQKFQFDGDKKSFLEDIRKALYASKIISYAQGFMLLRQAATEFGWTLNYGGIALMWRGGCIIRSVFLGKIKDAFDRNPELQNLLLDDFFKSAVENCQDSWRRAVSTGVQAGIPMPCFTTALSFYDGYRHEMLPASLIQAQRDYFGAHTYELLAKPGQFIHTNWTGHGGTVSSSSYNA

One may read the inhibition as the change of the read-out against control, counted positive when it falls. On to `COc1ccc2c(c1)c(CC(=O)OCC(=O)O)c(C)n2C(=O)c1ccc(Cl)cc1`, for which the insulin secretion stimulation in assay [1] was 2.2% (inactive). For the same compound, the viability decrease in [2] is 4.9% (inactive). Moreover, in assay [3], the tube area decrease was -5.2% (inactive). Also, the GLP1 secretion stimulation in assay [4] was -2.5% (inactive). Moreover, the inhibition of viability in assay [5] is 12.8% (inactive). The viability decrease (inhibition) in assay [6] is 33.3% (inactive); in assay [7] it was 0.1% (inactive). Besides, the inhibition in [8] is -4.54% (inactive). The red/green cell ratio (normalised) in assay [9] was 0.77 (inactive). Moreover, the normalised cell number in assay [9] (setting [15]) was 1.18; in assay [9] (setting [16]), 0.91. In addition, the call in assay [10], in [11] and in [12] was inactive.

In the case of `COc1cc(NS(=O)(=O)c2ccc(N)cc2)nc(OC)n1`, the insulin secretion stimulation in [1] is 1.8% (inactive). Besides, in [2], the viability decrease was -7.9% (inactive). For the same compound, in assay [3], the tube area decrease is 0.8% (inactive). In [4], the GLP1 secretion stimulation was 1.9% (inactive). Besides, in assay [5], the inhibition of viability is -0.4% (inactive). Moreover, the viability decrease (inhibition) was 8.4% (inactive) in [6] and 0.7% (inactive) in [7]. The inhibition in [8] is -12.2% (inactive). In [9], the red/green cell ratio (normalised) was 1.12 (inactive). In addition, the normalised cell number in [9] (setting [15]) stood at 0.64; in assay [9] (setting [16]), 0.72. For the same compound, the outcome in [10], in assay [11] and in [12] was inactive.

Turning to `O=c1oc2cc(O)ccc2s1`, the insulin secretion stimulation in assay [1] is 2.9% (inactive). The viability decrease in [2] was -9.5% (inactive). In assay [3], the tube area decrease was 11.8% (inactive). Besides, the GLP1 secretion stimulation in assay [4] is -4.3% (inactive). For the same compound, in [5], the inhibition of viability was -4.7% (inactive). Besides, the results for the viability decrease (inhibition) in assay [6] and in assay [7] were 3.7% (active) and 10.2% (inactive), respectively. Further, the inhibition in [8] is 11.7% (inactive). Also, in assay [9], the red/green cell ratio (normalised) is 0.91 (inactive) and 0.99 (inactive). Further, the normalised cell number in assay [9] (setting [15]) is 1.1 and 0.89; in [9] (setting [16]), 1 and 0.88. Moreover, the outcome in [10], in assay [11], in assay [12] and in [13] was inactive.

`O=C(N[C@H](CO)[C@H](O)c1ccc([N+](=O)[O-])cc1)C(Cl)Cl`: in [1], the insulin secretion stimulation is 1.8% (inactive). In assay [2], the viability decrease was -11.1% (inactive). The tube area decrease in [3] is 12.5% (inactive). In addition, the GLP1 secretion stimulation in assay [4] is -4.2% (inactive). Also, in assay [5], the inhibition of viability was -1.7% (inactive). The values for the viability decrease (inhibition) in assay [6] and in assay [7] were -0.7% (inactive) and -7% (inactive), respectively. Besides, the inhibition in assay [8] is 15.5% (inactive). Also, the red/green cell ratio (normalised) in [9] is 0.78 (inactive). Moreover, the normalised cell number in assay [9] (setting [15]) stood at 1.21; in [9] (setting [16]), 0.95. Moreover, the result in assay [11] and in [12] was inactive.

In general, AC50 refers to the concentration giving half of the maximal activity seen. Turning to `CCCN(CCC)C(=O)C(CCC(=O)O)NC(=O)c1ccccc1` (stereo not drawn), the insulin secretion stimulation in assay [1] is 1.3% (inactive). Moreover, the viability decrease in assay [2] is -11.7% (inactive). In [3], the tube area decrease is -25.9% (inactive). In addition, the GLP1 secretion stimulation in assay [4] was 0.4% (inactive). Also, the inhibition of viability in assay [5] was -4.15% (inactive). The viability decrease (inhibition) in assay [6] is -0.1% (inactive); in assay [7] it was -14.6% (inactive). Further, the inhibition in assay [8] is 1.53% (inactive). The red/green cell ratio (normalised) in assay [9] was 1.08 (inactive). Further, the normalised cell number in assay [9] (setting [15]) was 0.92; in assay [9] (setting [16]), 1. In assay [14], the half-maximal activity concentration (AC50) was 26300 nM (active). Further, the compound was called inactive in [13].

`O=C(O)c1cccnc1Nc1cccc(C(F)(F)F)c1`: the insulin secretion stimulation in assay [1] was -3.1% (inactive). Further, in [2], the viability decrease is 13% (inactive). The tube area decrease in [3] was 12.7% (inactive). For the same compound, the GLP1 secretion stimulation in assay [4] is 0.6% (inactive). Also, the inhibition of viability in assay [5] is -5.9% (inactive). Besides, the viability decrease (inhibition) was 60% (active) in [6] and 28.2% (inactive) in assay [7]. Also, the inhibition in assay [8] was 12.6% (inactive). The red/green cell ratio (normalised) in assay [9] is 0.93 (inactive). Moreover, the normalised cell number in [9] (setting [15]) turned out to be 1.08; in [9] (setting [16]), 1. Besides, the compound was classed as inactive in assay [10], in [11] and in assay [12].

In the case of `COc1cnc(NS(=O)(=O)c2ccc(N)cc2)nc1`, the insulin secretion stimulation in assay [1] was 1.9% (inactive). Moreover, the viability decrease in assay [2] is -21.6% (inactive). Further, the tube area decrease in [3] is -5.6% (inactive). The GLP1 secretion stimulation in assay [4] is 0.5% (inactive). For the same compound, the inhibition of viability in assay [5] was -7.43% (inactive). In addition, the viability decrease (inhibition) was 23.4% (inactive) in assay [6] and -14.6% (inactive) in assay [7]. In addition, in [8], the inhibition is -8.19% (inactive). Also, the red/green cell ratio (normalised) in assay [9] is 1.15 (inactive). Moreover, the normalised cell number is 0.87 in assay [9] (setting [15]) and 0.99 in assay [9] (setting [16]). Besides, the concentration at half-maximal activity (AC50) in assay [11] is 2960 nM (active).

Take `COC(=O)Nc1nc2ccc(Sc3ccccc3)cc2[nH]1`: in assay [1], the insulin secretion stimulation is 1.1% (inactive). Also, the viability decrease in [2] is 48% (active). In addition, the tube area decrease in assay [3] was 103% (active). In addition, the GLP1 secretion stimulation in [4] is 48.3% (active). Besides, in assay [5], the inhibition of viability is 94.4% (active). In addition, the viability decrease (inhibition) was 81.8% (active) in [6] and 45.8% (active) in assay [7]. In addition, the inhibition in assay [8] is 10.3% (inactive). Moreover, the red/green cell ratio (normalised) in [9] is 1.07 (inactive). The results for the normalised cell number in [9] (setting [15]) and in assay [9] (setting [16]) were 0.25 and 0.26, respectively. The values for the half-maximal activity concentration (AC50) in assay [14] and in assay [12] were 934 nM (active) and 2640 nM (active), respectively.

Consider `CN(C)CCC=C1c2ccccc2C=Cc2ccccc21`, for which the insulin secretion stimulation in assay [1] was 15.2% (inactive). In addition, in assay [2], the viability decrease was -81.6% (inactive). In assay [3], the tube area decrease was 1.5% (inactive). Besides, the GLP1 secretion stimulation in assay [4] is 7.9% (inactive). In assay [5], the inhibition of viability was 27.1% (inactive). In addition, the viability decrease (inhibition) is 111% (active) in [6] and 7.5% (inactive) in assay [7]. Besides, the inhibition in assay [8] was -4.48% (inactive). For the same compound, in [9], the red/green cell ratio (normalised) was 1.06 (inactive). Besides, the normalised cell number in assay [9] (setting [15]) is 1.13; in assay [9] (setting [16]), 1.19. The call in assay [10] and in assay [12] was inactive.

Turning to `C[C@H]1c2cccc(O)c2C(O)=C2C(=O)[C@]3(O)C(O)=C(C(N)=O)C(=O)[C@@H](N(C)C)[C@@H]3[C@@H](O)[C@@H]21`, the insulin secretion stimulation in assay [1] was -0.5% (inactive). Besides, the viability decrease in assay [2] is 92.4% (active). Also, the tube area decrease in assay [3] was -4.2% (inactive). Further, the GLP1 secretion stimulation in [4] was 2.6% (inactive). In addition, in assay [5], the inhibition of viability is 68.1% (active). Also, the viability decrease (inhibition) is 61.1% (active) in assay [6] and 90.9% (active) in [7]. For the same compound, the inhibition in assay [8] was 9.31% (inactive). For the same compound, the red/green cell ratio (normalised) in [9] was 1.48 (inactive). Besides, the normalised cell number in assay [9] (setting [15]) amounted to 1.06; in assay [9] (setting [16]), 1.57. Further, the compound was called inactive in assay [10] and in assay [11].

Regarding `CC[N+](CC)(CC)CCOc1cccc(OCC[N+](CC)(CC)CC)c1OCC[N+](CC)(CC)CC`, the insulin secretion stimulation in assay [1] is -1.3% (inactive). Moreover, the viability decrease in assay [2] is -8.1% (inactive). Also, the tube area decrease in assay [3] is -2.2% (inactive). The GLP1 secretion stimulation in [4] was 1.9% (inactive). In addition, in [5], the inhibition of viability was 8.8% (inactive). The viability decrease (inhibition) in assay [6] is -6.2% (inactive); in assay [7] it was -5.3% (inactive). Moreover, the inhibition in assay [8] is 7.66% (inactive). In assay [9], the red/green cell ratio (normalised) was 1.1 (inactive). Moreover, the normalised cell number turned out to be 0.87 in assay [9] (setting [15]) and 0.96 in [9] (setting [16]). The result in [10], in assay [11] and in [12] was inactive.
